For 3 compounds, outcome and AC50 results are on record in PubChem BioAssay (EPA / NIEHS).

Active and inactive are the calls of the source. How the source made its calls, unless noted: active means hit-call score of the fitted dose curve at least 0.9, where 1 is the maximum; inactive means score below 0.9.

Read-out in experiment [1]: Protein phosphatase 2A (PPP2R4), PTPA (gene 5524)
The experiment can be described thus: LTEA_HepaRG_PPP2R4: Life Technologies and Expression Analysis (LTEA) Assay for Protein phosphatase 2A (PPP2R4) using HepaRG (AID 2283522). To be noted: mRNA level, 48 h; actives raise or lower the signal. Put shortly:
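HepaRG, 48 h exposure, 8-pt half-log series from 100 uM, 0.5% DMSO vehicle, duplicates. Readout: PPP2R4 mRNA, Fluidigm qRT-PCR, housekeeping-normalized. Bidirectional curve fit vs DMSO baseline.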

Read-out in experiment [2]: Phosphatase and tensin (PTEN), PTEN (gene 5728)
The experiment can be described thus: LTEA_HepaRG_PTEN: Life Technologies and Expression Analysis (LTEA) Assay for Phosphatase and tensin (PTEN) using HepaRG (AID 2283523). To be noted: mRNA level, 48 h; actives raise or lower the signal. An outline of the steps:
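Expression of PTEN is quantified in the human liver line HepaRG following two days of dosing (top concentration 100 uM, half-log dilutions, 0.5% DMSO). Values derive from bidirectional curve fitting relative to DMSO controls.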

Read-out in experiment [3]: solute carrier (SLC22A1), SLC22A1 (gene 6580)
Nature of the experiment: LTEA_HepaRG_SLC22A1: Life Technologies and Expression Analysis (LTEA) Assay for solute carrier (SLC22A1) using HepaRG (AID 2283524).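 On AC50: differentiated human HepaRG liver cells in serum-free induction medium.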 The settings on record: mRNA level, 48 h; actives raise or lower the signal. An outline of the steps:
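Transcript induction or suppression of SLC22A1 in human HepaRG cultures is scored after 48 h chemical treatment, with DMSO (0.5%) as baseline for bidirectional fitting. Concentrations span eight half-log points topping at 100 uM.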

Read-out in experiment [4]: Pyruvate Dehydrogenase Kinase 4 (PDK4), PDK4 (gene 5166)
Nature of the experiment: LTEA_HepaRG_PDK4: Life Technologies and Expression Analysis (LTEA) Assay for Pyruvate Dehydrogenase Kinase 4 (PDK4) using HepaRG (AID 2283525). The settings on record: mRNA level, 48 h; actives raise or lower the signal. An outline of the steps: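 Eight-point, half-log concentration series (max 100 uM, 0.5% DMSO) applied to differentiated HepaRG cells for 48 h in duplicate. Endpoint: PDK4 mRNA induction or repression by qRT-PCR against DMSO baseline.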

Read-out in experiment [5]: NAD(P)H dehydrogenase [quinone] 1 (NQO1), NQO1 (gene 1728)
Nature of the experiment: LTEA_HepaRG_NQO1: Life Technologies and Expression Analysis (LTEA) Assay for NAD(P)H dehydrogenase [quinone] 1 (NQO1) using HepaRG (AID 2283526). The settings on record: mRNA level, 48 h; actives raise or lower the signal. An outline of the steps:
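qRT-PCR read-out (Fluidigm TaqMan), normalized to three housekeeping genes, after 48 h chemical exposure of HepaRG cells. Concentrations: eight points, top 100 uM, half-log steps, 0.5% DMSO vehicle. Gain or loss of signal fitted relative to DMSO.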

Read-out in experiment [6]: Nuclear factor erythroid 2-related factor 2 (Homo sapiens) (UniProt Q16236)
Nature of the experiment: LTEA_HepaRG_NFE2L2: Life Technologies and Expression Analysis (LTEA) Assay for Nuclear factor erythroid 2-related factor 2 (NFE2L2) Transcription Factor using HepaRG (AID 2283527).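 Further: TaqMan qRT-PCR transcript level normalised to ACTB GAPDH and POLR2A housekeeping genes.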 The settings on record: mRNA level, 48 h; actives raise or lower the signal. An outline of the steps:
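Human liver HepaRG line treated in duplicate for 48 h with an eight-point series topping at 100 uM. Gene expression of NFE2L2 by qRT-PCR, bidirectionally fitted against the vehicle control.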

Read-out in experiment [7]: succinate dehydrogenase complex iron sulfur subunit B (SDHB), SDHB (gene 6390)
Nature of the experiment: LTEA_HepaRG_SDHB: Life Technologies and Expression Analysis (LTEA) Assay for succinate dehydrogenase complex iron sulfur subunit B (SDHB) using HepaRG (AID 2283528). To be noted: mRNA level, 48 h; actives raise or lower the signal. Put shortly: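 HepaRG, 48 h exposure, 8-pt half-log series from 100 uM in 0.5% DMSO, duplicates. Readout: SDHB mRNA by Fluidigm qRT-PCR vs housekeeping genes; bidirectional fit relative to DMSO.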

Read-out in experiment [8]: Signal transducer and activator of transcription 3 (Homo sapiens) (UniProt P40763)
The experiment can be described thus: LTEA_HepaRG_STAT3: Life Technologies and Expression Analysis (LTEA) Assay for Signal transducer and activator of transcription (STAT3) using HepaRG (AID 2283529). The settings on record: mRNA level, 48 h; actives raise or lower the signal. Put shortly: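 In this transcriptional endpoint, HepaRG cultures receive test chemicals at up to 100 uM for 48 h, tested in duplicate. STAT3 mRNA is normalized to ACTB, GAPDH and POLR2A.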

Read-out in experiment [9]: solute carrier (SLCO1B1), SLCO1B1 (gene 10599)
The experiment can be described thus: LTEA_HepaRG_SLCO1B1: Life Technologies and Expression Analysis (LTEA) Assay for solute carrier (SLCO1B1) using HepaRG (AID 2283530). The settings on record: mRNA level, 48 h; actives raise or lower the signal. An outline of the steps:
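SLCO1B1 transcript levels were quantified by TaqMan qRT-PCR using three housekeeping genes for normalization. This followed 48 h chemical exposure (100 uM top, half-log, 8 points, 0.5% DMSO) of HepaRG liver cells, with gain or loss fitted relative to DMSO.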

Read-out in experiment [10]: sulfotransferase 2A1 (SULT2A1), SULT2A1 (gene 6822)
The experiment can be described thus: LTEA_HepaRG_SULT2A1: Life Technologies and Expression Analysis (LTEA) Assay for sulfotransferase 2A1 (SULT2A1) using HepaRG (AID 2283531). To be noted: mRNA level, 48 h; actives raise or lower the signal. Put shortly:
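Expression change of SULT2A1, by qRT-PCR with three housekeeping-gene normalization, was scored bidirectionally versus DMSO. Cells: differentiated HepaRG, dosed in duplicate for 48 h across 8 points, highest 100 µM, half-log dilution, 0.5% DMSO.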

Read-out in experiment [11]: Transforming Growth Factor (TGFA), TGFA (gene 7039)
Nature of the experiment: LTEA_HepaRG_TGFA: Life Technologies and Expression Analysis (LTEA) Assay for Transforming Growth Factor (TGFA) using HepaRG (AID 2283532). To be noted: mRNA level, 48 h; actives raise or lower the signal. Put shortly: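 Gene expression of TGFA was quantified by qRT-PCR after human HepaRG cells were treated for 48 h with test chemicals (eight concentrations, highest 100 uM, 0.5% DMSO). Activity in either direction was fitted relative to DMSO.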

Read-out in experiment [12]: Transforming Growth Factor (TGFB1), TGFB1 (gene 7040)
Nature of the experiment: LTEA_HepaRG_TGFB1: Life Technologies and Expression Analysis (LTEA) Assay for Transforming Growth Factor (TGFB1) Transporter using HepaRG (AID 2283533). The settings on record: mRNA level, 48 h; actives raise or lower the signal. Put shortly:
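TGFB1 transcript measured by qRT-PCR with normalisation to three housekeeping genes (ACTB, GAPDH, POLR2A); human HepaRG line treated in duplicate for 48 hr with an 8-point series topping at 100 uM, 0.5% DMSO vehicle, bidirectionally fitted.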

Read-out in the next experiment: TIMP1, TIMP1 (gene 7076)
The experiment can be described thus: LTEA_HepaRG_TIMP1: Life Technologies and Expression Analysis (LTEA) Assay for TIMP1 using HepaRG (AID 2283534). To be noted: mRNA level, 48 h; actives raise or lower the signal. An outline of the steps: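 Bidirectional change in TIMP1 transcript versus 0.5% DMSO, measured by TaqMan qRT-PCR with three housekeeping genes for normalization. HepaRG human liver cells dosed 48 h in duplicate, top concentration 100 uM with half-log dilutions.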

Read-out in experiment [13]: Tumor necrosis factor receptor 1 (TNFRSF1A), TNFRSF1A (gene 7132)
Nature of the experiment: LTEA_HepaRG_TNFRSF1A: Life Technologies and Expression Analysis (LTEA) Assay for Tumor necrosis factor receptor 1 (TNFRSF1A) using HepaRG (AID 2283535). The settings on record: mRNA level, 48 h; actives raise or lower the signal. Put shortly:
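mRNA measured by qRT-PCR (TaqMan, Fluidigm arrays) against ACTB/GAPDH/POLR2A housekeepers after 48 h chemical exposure of HepaRG cells. Top concentration 100 uM, half-log 8-point series, duplicates; vehicle 0.5% DMSO, both fit directions.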

Read-out in experiment [14]: Thyroid Hormone Responsive (THRSP), THRSP (gene 7069)
Nature of the experiment: LTEA_HepaRG_THRSP: Life Technologies and Expression Analysis (LTEA) Assay for Thyroid Hormone Responsive (THRSP) using HepaRG (AID 2283536). The settings on record: mRNA level, 48 h; actives raise or lower the signal. Put shortly:
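Cell model: human HepaRG, approx. 100,000 cells/well, 0.5% DMSO vehicle. Exposure lasts 48 h; phenobarbital 1 mM serves as induction positive control. Gene expression is measured by qRT-PCR against three endogenous control genes.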

Read-out in experiment [15]: UDP glucuronosyltransferase (UGT1A1), UGT1A1 (gene 54658)
Nature of the experiment: LTEA_HepaRG_UGT1A1: Life Technologies and Expression Analysis (LTEA) Assay for UDP glucuronosyltransferase (UGT1A1) using HepaRG (AID 2283538). To be noted: mRNA level, 48 h; actives raise or lower the signal. Put shortly:
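HepaRG, 48 h chemical exposure (top 100 uM, half-log 8-pt, 0.5% DMSO vehicle), duplicate wells; qRT-PCR (TaqMan, Fluidigm array) for UGT1A1 mRNA, housekeeping-normalized; bidirectional curve fit vs DMSO baseline.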

Read-out in experiment [16]: UDP glucuronosyltransferase (UGT1A6), UGT1A6 (gene 54578)
Nature of the experiment: LTEA_HepaRG_UGT1A6: Life Technologies and Expression Analysis (LTEA) Assay for UDP glucuronosyltransferase (UGT1A6) using HepaRG (AID 2283539). To be noted: mRNA level, 48 h; actives raise or lower the signal. Put shortly:
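Expression was quantified by TaqMan qRT-PCR on Fluidigm arrays with ACTB/GAPDH/POLR2A normalization and bidirectional fitting against 0.5% DMSO. HepaRG cells (~100,000/well) were treated in duplicate for 48 h at eight half-log concentrations up to 100 uM in serum-free induction medium.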

Read-out in experiment [17]: X-box binding protein 1 (XBP1), XBP1 (gene 7494)
Nature of the experiment: LTEA_HepaRG_XBP1: Life Technologies and Expression Analysis (LTEA) Assay for X-box binding protein 1 (XBP1) using HepaRG (AID 2283540). The settings on record: mRNA level, 48 h; actives raise or lower the signal. Put shortly: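 XBP1 transcript by qRT-PCR (housekeeping-normalized: ACTB, GAPDH, POLR2A) after 48 h chemical treatment of HepaRG cells, 8-point half-log series topping at 100 uM, vehicle 0.5% DMSO. Gain and loss of signal fitted relative to DMSO.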

A short description of experiment [18]: LTEA_HepaRG_LDH_cytotoxicity: Cytotoxicity Assessment in the Life Technologies and Expression Analysis (LTEA) Assay (AID 2283563; active means hit-call score of the fitted dose curve at least 0.9, where 1 is the maximum;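 on AC50: LDH activity released into spent culture medium as a marker of cell death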). An outline of the steps: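 LDH release into culture medium read after 48 h chemical treatment of HepaRG cells. Duplicate wells, eight-point half-log series topping at 100 uM, 0.5% DMSO vehicle and baseline.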

Chain of Nuclear factor erythroid 2-related factor 2 (Homo sapiens) (Q16236 whole entry, looked up): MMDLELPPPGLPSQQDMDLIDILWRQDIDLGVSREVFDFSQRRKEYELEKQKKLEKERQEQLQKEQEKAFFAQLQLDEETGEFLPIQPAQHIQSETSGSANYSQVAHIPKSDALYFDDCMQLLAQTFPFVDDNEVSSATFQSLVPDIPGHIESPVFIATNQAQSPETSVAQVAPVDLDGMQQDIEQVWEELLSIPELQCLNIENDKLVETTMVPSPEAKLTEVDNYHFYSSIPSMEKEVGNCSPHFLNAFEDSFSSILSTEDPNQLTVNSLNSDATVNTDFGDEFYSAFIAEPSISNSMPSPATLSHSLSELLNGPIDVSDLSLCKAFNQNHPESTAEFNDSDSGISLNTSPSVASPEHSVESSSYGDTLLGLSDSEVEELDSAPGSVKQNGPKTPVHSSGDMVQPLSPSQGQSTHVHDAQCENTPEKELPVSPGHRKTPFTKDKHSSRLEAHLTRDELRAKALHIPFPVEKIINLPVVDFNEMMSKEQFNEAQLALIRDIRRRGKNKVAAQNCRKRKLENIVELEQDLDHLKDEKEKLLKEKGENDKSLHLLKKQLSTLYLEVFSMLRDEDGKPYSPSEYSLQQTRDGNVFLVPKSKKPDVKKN
Chain of Signal transducer and activator of transcription 3 (Homo sapiens) (P40763 whole entry, looked up): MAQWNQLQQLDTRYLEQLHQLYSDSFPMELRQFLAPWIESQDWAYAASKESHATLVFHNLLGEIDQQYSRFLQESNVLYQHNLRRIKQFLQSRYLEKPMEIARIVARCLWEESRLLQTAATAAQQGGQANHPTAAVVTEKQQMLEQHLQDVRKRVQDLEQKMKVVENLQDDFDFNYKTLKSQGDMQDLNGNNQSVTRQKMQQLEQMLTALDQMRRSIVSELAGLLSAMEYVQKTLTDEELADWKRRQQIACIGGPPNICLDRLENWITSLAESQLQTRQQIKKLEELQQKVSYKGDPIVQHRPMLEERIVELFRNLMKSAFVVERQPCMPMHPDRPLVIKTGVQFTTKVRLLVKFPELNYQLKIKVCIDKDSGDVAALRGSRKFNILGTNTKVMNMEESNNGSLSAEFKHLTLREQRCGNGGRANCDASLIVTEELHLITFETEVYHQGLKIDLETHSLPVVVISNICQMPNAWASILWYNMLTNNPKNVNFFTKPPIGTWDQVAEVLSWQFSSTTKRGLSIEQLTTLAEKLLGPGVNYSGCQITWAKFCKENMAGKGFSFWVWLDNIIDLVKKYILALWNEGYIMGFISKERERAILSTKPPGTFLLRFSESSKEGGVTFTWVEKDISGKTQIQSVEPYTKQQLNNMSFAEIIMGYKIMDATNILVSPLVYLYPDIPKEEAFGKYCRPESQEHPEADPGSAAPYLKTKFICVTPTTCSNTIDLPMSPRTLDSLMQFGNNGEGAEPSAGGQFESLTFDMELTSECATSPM

Take `CN(C)[C@@H]1C(=O)C(C(N)=O)=C(O)[C@@]2(O)C(=O)C3=C(O)c4c(O)cccc4[C@@](C)(O)[C@H]3[C@H](O)[C@@H]12`: the call in [1], in [2], in experiment [3], in [4], in [5] and in [6] was inactive. Also, the compound was called inactive in [7], in experiment [8], in experiment [9], in experiment [10], in [11] and in [12]. Also, the outcome with TIMP1, TIMP1 (gene 7076) is “inactive”; in [13], “inactive”; in experiment [14], “inactive”; in [15] it was “inactive”; in [16], “inactive”; in experiment [17] it was “inactive”. Besides, in experiment [18], the call was inactive.
Turning to `CC[C@H](C)[C@H]1O[C@]2(C=C[C@@H]1C)C[C@@H]1C[C@@H](C/C=C(\C)[C@@H](O[C@H]3C[C@H](OC)[C@@H](O[C@H]4C[C@H](OC)[C@@H](NC)[C@H](C)O4)[C@H](C)O3)[C@@H](C)/C=C/C=C3\CO[C@@H]4[C@H](O)C(C)=C[C@@H](C(=O)O1)[C@]34O)O2`, the concentration at half-maximal activity (AC50) in experiment [1] was 33.3 µM (active); in experiment [2], 23.5 µM (active); in experiment [3], 23.8 µM (active); in experiment [4], 91.9 µM (active); in [5], 31.7 µM (active); in experiment [8], 11.9 µM (active). Besides, the concentration at half-maximal activity (AC50) in experiment [9] is 19.9 µM (active); in experiment [10] it was 26.3 µM (active); in experiment [13], 12 µM (active); in experiment [15] it was 12.7 µM (active); in experiment [16], 12.5 µM (active); in experiment [17] it was 12.8 µM (active). Further, in experiment [18], the AC50 was 18.2 µM (active). In addition, the outcome was “inactive” in experiment [6]; “inactive” in [7]; “inactive” in [11]; “inactive” in experiment [12]; “inactive” with TIMP1, TIMP1 (gene 7076); “inactive” in experiment [14].
Regarding `CCc1cnc(C2=NC(C)(C(C)C)C(=O)N2)c(C(=O)O)c1` (configuration not stated), the compound was called inactive in [1], in experiment [2], in [3], in experiment [4], in experiment [5] and in [6]. Moreover, the call in experiment [7], in experiment [8], in [9], in [10], in [11] and in experiment [12] was inactive. The outcome is “inactive” with TIMP1, TIMP1 (gene 7076); “inactive” in experiment [13]; “inactive” in [14]; “inactive” in [15]; “inactive” in [16]; “inactive” in experiment [17]. Also, the compound was called inactive in [18].

By AC50 is commonly meant the concentration at which the activity in the assay is half-maximal.
